Compounds with a hit are over-represented: about 17% of the library has one in this group of screens.
TDP1 cell CPT – growth inhibition of DT40 Tdp1-/-;hTDP1 cells with camptothecin (screen for TDP1 inhibitors); chicken DT40 Tdp1-/-;hTDP1 cells + 20 nM CPT, ATP luminescence, 48 h; Potency, µM (highest dose often 46.2 µM), for inactives: top-dose activity change, negative = growth inhibition, actives largely listed as inhibitors; actives 12% (n = 420,000); AID 686979; further: on the % scale 0 is the no-effect control and ±100 the full control effect; nearly all actives have a fitted effect of over 55% in size
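Chicken DT40 Tdp1-/- cells complemented with human TDP1, 400 cells/well, exposed to compounds plus 20 nM camptothecin for at least 48 h at 37 C; viability read as ATP content by CellTiter-Glo luminescence.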
HepG2 viability – HepG2 cytotoxicity, counter-screen for TGF-b inhibitors; actives 0.76% (n = 410,000); HepG2 CAGA-GFP viability, ATP luminescence, 18 h; Potency, µM (top dose mostly 46.1 µM), for the others: at the highest dose activity change, negative = cytotoxicity, most hits filed as cytotoxic; AID 588856
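HepG2 CAGA-GFP cells (1000/well, DMEM with 1% FBS) received compound, then TGF-beta at 500 pg/mL final, and were incubated 18 hours at 37 degrees C. Viability was read by CellTiter-Glo luminescence. Media-only wells were set as complete cell-killing and DMSO as no toxicity.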
TDP1 cell noCPT – qHTS for Inhibitors of human tyrosyl-DNA phosphodiesterase 1 (TDP1): qHTS in cells in absence of CPT; AID 686978, 2013; Potency, µM (top dose mostly 46.2 µM), without a hit: at the top dose activity change, negative = growth inhibition, most hits filed as inhibitors; DT40 Tdp1-/- hTDP1 cells, no CPT, ATP luminescence, 48 h; actives 15% (n = 420,000); further: on the % scale 0 is the no-effect control and ±100 the full control effect; nearly all actives have a fitted effect of over 55% in size
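No-CPT arm: Tdp1-/-;hTDP1 DT40 cells (400/well) plus compounds, incubated ≥48 hr at 37 °C. Readout CellTiter-Glo luminescence.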
ATXN viability – viability counter-screen for ATXN expression inhibitors. S2 cells (HEK-293 line with an ATXN2-luciferase reporter) viability, CellTiter-Fluor protease fluorescence, 24 h. Potency, µM (highest dose often 56.7 µM), actives largely listed as cytotoxic. actives 0.49% (n = 400,000). AID 651635; further: nearly all actives have a fitted effect of over 40% in size
ATXN2 expr inh – reduces ATXN2 reporter expression in HEK-293 cells; HEK-293 ATXN2-luciferase reporter, luminescence, 24 h; Potency, µM (titrated, usually from 57 µM), for the others: top-dose activity change, negative = inhibition, usual class: inhibitors; actives 0.72% (n = 360,000); AID 1745845; further: on the % scale 0 is the no-effect control and ±100 the full control effect; nearly all actives have a fitted effect of over 55% in size
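qHTS (up to 57 uM final) was run with 24 h compound exposure of reporter cells at 37 °C. Each well was multiplexed: SteadyGlo luminescence measured ATXN2-luciferase expression after a fluorogenic Gly-Phe-AFC viability readout (25 uM final).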
TGFb inhibitor – blocks TGF-b signaling. HepG2 CAGA-GFP TGF-b/SMAD3 reporter, GFP fluorescence, 18 h; TGF-beta stimulated, 500 pg/mL final. Potency, µM (series often up to 46.1 µM), without a hit: top-dose activity, negative = inhibition, actives largely listed as inhibitors. actives 1.2% (n = 410,000). AID 588855; further: on the % scale 0 is the no-effect control and ±100 the full control effect; nearly all actives have a fitted effect of over 65% in size
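Inhibition of TGF-beta-driven CAGA-GFP reporter expression in HEPG2 cells is measured by cellular GFP fluorescence after 18 h stimulation with 500 pg/mL recombinant TGF-beta in 1% FBS medium at 37 degrees C.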
* hit, by the source's call; i = inactive; ? = inconclusive; nt = not tested or not shown; ! = not active in a repeat; [ ] = another dose, or the depositor's remark. The call rests on the fitted dose curve; in most records, active means well fitted curve in the direction sought with a large enough effect; inconclusive means small, poorly fitted or top-dose-only effect, or another doubt; inactive means no such curve, though single readings can be large; an effect the other way counts as inactive or inconclusive. Potency means the concentration at half of the fitted maximal effect.

SMILES | TDP1 cell CPT | HepG2 viability | TDP1 cell noCPT | ATXN viability | ATXN2 expr inh | TGFb inhibitor
O=C(CN1CCCCCCC1)Nc1cc(Cl)cc(Cl)c1 | ? | 5% | ? | i | -9% | 3%
Cc1cccc(CNc2ncnc3ccc(-c4ccc5c(c4)OCO5)cc23)c1 | ? | -31% | 18µM* | i | ? | ?
CN(CC(=O)Nc1ccc(Cl)cc1)C(=O)c1cccc(S(=O)(=O)NCc2ccccc2)c1 | ? | -36% | ? | i | -16% | -12%
O=C(O)/C=C/c1cccc2c1OCCO2 | -9% | -9% | 2% | i | -19% | -13%
Cc1ccc(OCC(=O)Nc2ccc(S(=O)(=O)N(Cc3ccccc3)c3ccccc3)cc2)cc1 | 18µM* | -56% | 4.6µM* | ? | ? | ?
COc1ccc(CC2SC(N)=NC2=O)cc1 (stereo not given) | 22% | -7% | 3% | i | 1% | 17%
O=[N+]([O-])c1ccc(N2CCCC2)cc1N1CCCC1 | ? | -22% | ? | i | -1% | -23%
COc1ccccc1OCCCOc1ccc(/C=C2\SC(=O)NC2=O)cc1OC | 16µM* | -18% | 13µM* | i | -6% | 14%
C/C(Cl)=C/Cn1c(SC(C)C)nc2c1c(=O)[nH]c(=O)n2C | ? | -4% | 16µM* | ? | -4% | 12%
CCOC(=O)N(C)[C@H]1C[C@H]2c3[nH]c4ccccc4c3CCN2C[C@H]1[C@H](C)O | ? | 1% | ? | nt | 16% | -19%
COc1cc(=O)n2c(c1C(=O)NCc1ccco1)CCN(Cc1cccc(C)n1)CC2 | 4%[9.04 µM] | nt | 5% | i | nt | nt
COc1ccc2cc3[n+](cc2c1OC)CCc1cc2c(cc1-3)OCO2 | 3.7µM* | -21% | 2.3µM* | ? | ? | -6%
CNC(=O)[C@H]1O[C@@H](n2cnc3c(NCc4cccc(I)c4)ncnc32)[C@H](O)[C@@H]1O | ? | 4% | 16µM*! | i | 17% | 35%
COc1ccc(NC(=S)N/N=C/c2cccn2Cc2ccccc2F)cc1 | 14% | -6% | ? | i | -2% | 7%
CCC(=O)N1CCc2cc(S(=O)(=O)NCCC(=O)Nc3cc(C)cc(C)c3)ccc21 | -20% | 2% | -12% | ? | 4% | 5%
CC(C)c1ccc(-c2noc(C3CCCN(C(=O)c4ccc(F)cc4F)C3)n2)cc1 (stereo not given) | ? | -32% | 21µM* | i | 4% | ?
CCCN1CCCc2cc(CN(CCCN3CCOCC3)C(=O)Nc3ccc(OCC)cc3)ccc21 | 26µM* | -6% | ? | ? | -1% | -26%
CC(C)Oc1ccccc1NC(=O)CSc1nc2ccccc2c(=O)n1C | 21µM* | -6% | ? | i | nt | ?
CCCCc1nc2ccccc2c(=O)n1NC(=O)c1c(O)c2ccccc2n(C)c1=O | 4.1µM* | -15% | 3.7µM* | i | -36% | -26%
Cc1ccc2c(Sc3ccc(Cl)cc3)c(C(=O)N3CCC(C)CC3)[nH]c2c1 | 16µM* | -80% | 21µM* | ? | -36% | ?
CCCc1[nH]nc2c1C1(CCN(C(=O)OCc3ccccc3)CC1)C(C#N)=C(N)O2 | 21µM* | 5% | ? | i | 22% | -15%
Cc1ccc(S(=O)Cc2nc(-c3ccc(C(=O)NCc4cccc(C)c4)cc3)oc2C)cc1 (stereo not given) | 10% | -21% | ? | i | -15% | 5%
Cc1ccc(NC(=O)c2oc3ccc(S(=O)(=O)N4CCC5(CC4)OCCO5)cc3c2C)cc1Cl | ? | -11% | -16% | nt | nt | 0%
C[C@@H](NC(=O)[C@@H]1CCCN1C(=O)[C@@H]1CCCN1C(=O)OC(C)(C)C)c1ccccc1 | -8% | nt | -15% | i | 4% | nt
CCOc1ccccc1NC(=O)N1CC(C)Oc2ccc(Cl)cc21 (stereo not given) | ? | -8% | ? | nt | nt | -16%
SMILES | TDP1 cell CPT | HepG2 viability | TDP1 cell noCPT | ATXN viability | ATXN2 expr inh | TGFb inhibitor
CCOc1ccc(S(=O)(=O)N(CC(=O)N2CCc3ccccc32)Cc2ccco2)cc1 | 18µM* | -13% | ? | i | -5% | -2%
Cc1ccc(OCc2nnc(SCC(=O)c3ccccc3)n2-c2ccccc2)cc1 | ? | -4% | ? | i | -13% | ?
CN(C)CCNc1ncnc2c1ncn2[C@H]1CN(Cc2ccc(-c3ccccc3)cc2)C[C@@H](CO)O1 | 29µM* | -88% | 21µM* | ? | ? | 16µM*
COc1ccccc1/C=N/NC(=S)Nc1cccnc1 | -81% | 0% | ? | i | 7% | ?
COc1cc(C(=O)N2CCN(c3cc(Cl)ccc3Cl)CC2)cc(OC)c1OC | 0.52µM* | 1% | 0.41µM* | ? | 5% | ?
CCCCN(CC)C(=O)c1ccc2c(c1)NC(=O)c1ccccc1S2 | -24% | -14% | -9% | i | 0% | -27%
COc1cccc2c(SCC(=O)N/N=C/c3ccc(O)c(O)c3)cc(C)nc12 | -27% | -23% | ? | i | 25% | -20%
COc1ccc(/C=C/C(=O)N2CCc3c(cnc(C)c3CNS(=O)(=O)c3cccs3)C2)cc1 | 0%[9.04 µM] | nt | ? | i | nt | nt
CCN(CC)S(=O)(=O)c1cccc(C(=O)N/N=C/c2cc(OC)c(O)c(OC)c2)c1 | -29% | -2% | ? | i | -2% | 3%
CCOC(=O)C1(C)CCCCCN1C(=O)c1ccco1 (stereo not given) | -18% | 9% | ? | i | 15% | 15%
COc1cc2c(cc1NC(=O)CSc1nc3ccccc3[nH]1)oc1ccccc12 | ? | -34% | ? | i | -36% | ?
C=CCn1c(SCC(=O)c2c(C)[nH]c3ccccc23)nnc1-c1ccncc1 | 18% | -15% | -29% | i | -8% | 22%
CC(=O)N1CCc2cc(S(=O)(=O)NCCC3=CCCCC3)ccc21 | 9.2µM* | -4% | 2.6µM* | i | ? | -18%
Oc1ccc(N=Cc2ccc(-c3cccs3)s2)cc1 | ? | 7.9µM* | ? | i | ? | 11µM*
COc1ccc(N=C2NN=C(c3ccc4c(c3)OCCO4)CS2)cc1 | 21µM* | 13% | 26µM* | i | 6% | ?

Source: PubChem BioAssay
